This is part of a sample that, as a whole, favours compounds with a hit. Of some 83,000 tested, about 20% had one in any assay.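 Single-concentration screen, 48 h exposure, 96-well plates. Endpoint: percent growth. Below 10 = active.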 Values without a mark were called inactive. The source made the active and inactive calls.

Some test systems named below: SK-MEL-2 melanoma; EKVX NSCLC; SN12C renal; UO-31 renal; TK-10 renal; ACHN renal; CAKI-1 renal; A498 renal; CCRF-CEM leukemia; MOLT-4 leukemia; SR leukemia; RPMI-8226 leukemia; OVCAR-8 ovarian; OVCAR-5 ovarian; OVCAR-4 ovarian; SK-OV-3 ovarian; IGROV1 ovarian; OVCAR-3 ovarian; HS 578T breast; NCI/ADR-RES ovarian.
Common to all, as to experiment: NCI-60 one-dose screen, 48 h (100 = growth as untreated, 0 = no growth, -100 = all killed)
Common to all, as to conditions: 10 µM unless noted

With `C#CCOc1cc(/C=N/Nc2nc(-c3ccc(OC)cc3)cs2)ccc1O`, the growth with SK-MEL-2 melanoma was 93.3%; in the test with EKVX NSCLC, 67.8%; with SN12C renal, 86.8%; in the test on UO-31 renal, 72.6%; in the test with TK-10 renal it was 94.2%; in the test with ACHN renal it was 90.8%. Besides, the growth with CAKI-1 renal is 77.6%; in the test on A498 renal, 82.4%; with CCRF-CEM leukemia it was 82.2%; with MOLT-4 leukemia it was 87.3%; with SR leukemia it was 74.4%; with RPMI-8226 leukemia, 63.3%. In addition, the growth in the test on OVCAR-8 ovarian was 87.9%; in the test on OVCAR-5 ovarian, 97.1%; with OVCAR-4 ovarian, 71.7%; in the test with SK-OV-3 ovarian, 99.4%; in the test with IGROV1 ovarian it was 91.8%; in the test with OVCAR-3 ovarian, 86.3%. Besides, the growth in the test on HS 578T breast was 95.8%; in the test on NCI/ADR-RES ovarian, 85.1%.
In the case of `O=C(Nc1ccccc1C(F)(F)F)C1=NCCCCN1`, the growth is 104% with SK-MEL-2 melanoma; 93.1% in the test with EKVX NSCLC; 98% in the test with SN12C renal; 86.2% in the test with UO-31 renal; 98.8% in the test on TK-10 renal; 103% with ACHN renal. For the same compound, the growth in the test with CAKI-1 renal was 96.6%; in the test on A498 renal it was 97.1%; in the test on CCRF-CEM leukemia, 102%; in the test with MOLT-4 leukemia, 99.2%; in the test on SR leukemia, 102%; in the test on RPMI-8226 leukemia, 99.6%. Also, the growth with OVCAR-8 ovarian was 99.9%; in the test with OVCAR-5 ovarian, 94.7%; in the test with OVCAR-4 ovarian, 99%; in the test with SK-OV-3 ovarian, 108%; in the test on IGROV1 ovarian, 101%; with OVCAR-3 ovarian it was 101%. The results for the growth in the test with HS 578T breast and in the test on NCI/ADR-RES ovarian were 99.8% and 103%, respectively.
As for `CC/C(=C(/c1ccc(Cl)cc1)c1ccc(OCCN2CCCC2)cc1)c1ccccc1`, the growth is 88% with SK-MEL-2 melanoma; 59.3% in the test with EKVX NSCLC; 69.3% in the test on SN12C renal; 66.2% in the test on UO-31 renal; 93.5% in the test with TK-10 renal; 87.9% with ACHN renal. Moreover, the growth with CAKI-1 renal was 61.6%; with A498 renal, 79.7%; in the test on CCRF-CEM leukemia, 36.9%; with MOLT-4 leukemia it was 42.8%; with SR leukemia, -10.5% (active); with RPMI-8226 leukemia it was 7.58% (active). For the same compound, the growth in the test with OVCAR-8 ovarian was 69.7%; in the test with OVCAR-5 ovarian, 82.4%; in the test with OVCAR-4 ovarian, 72.2%; in the test on SK-OV-3 ovarian, 104%; in the test on IGROV1 ovarian it was 76.6%; in the test with OVCAR-3 ovarian it was 70.2%. Also, the growth in the test with HS 578T breast is 71.3%; in the test on NCI/ADR-RES ovarian, 80.1%.
Regarding `Cc1ccc(-c2nc(C#N)c(S(=O)(=O)n3nc(C)cc3N)o2)cc1`, the growth is 98.3% in the test on SK-MEL-2 melanoma; 121% in the test on EKVX NSCLC; 90.1% with SN12C renal; 79.8% in the test with UO-31 renal; -64.9% (active) with TK-10 renal; -37.8% (active) in the test with ACHN renal. For the same compound, the growth with CAKI-1 renal is 82%; in the test with A498 renal it was 76.1%; in the test with CCRF-CEM leukemia, -18.8% (active); with MOLT-4 leukemia it was -38% (active); with SR leukemia, -25.8% (active); in the test on RPMI-8226 leukemia it was 46.5%. The growth was 87.2% in the test with OVCAR-8 ovarian; 99.8% in the test with OVCAR-5 ovarian; 111% with OVCAR-4 ovarian; 108% in the test on SK-OV-3 ovarian; 80.8% with IGROV1 ovarian; 54.3% with OVCAR-3 ovarian. For the same compound, the values for the growth in the test on HS 578T breast and with NCI/ADR-RES ovarian were 103% and 98.5%, respectively.
Turning to `COc1cc(OCc2cccc(-c3ccccc3)c2C)cc(OC)c1CN1CCCCC1C(=O)NCCOCCOCCN` (stereo not given), the growth in the test on SK-MEL-2 melanoma is 98.4%; with EKVX NSCLC, 85.5%; in the test with SN12C renal, 87.6%; in the test with UO-31 renal, 79.1%; in the test on TK-10 renal, 125%; in the test on ACHN renal, 98.7%. For the same compound, the growth is 92.4% in the test on CAKI-1 renal; 72.9% in the test with A498 renal; 1% (active) in the test on CCRF-CEM leukemia; 38.4% with MOLT-4 leukemia; -26% (active) with SR leukemia; 13.4% in the test with RPMI-8226 leukemia. Besides, the growth is 82.8% in the test on OVCAR-8 ovarian; 101% in the test with OVCAR-5 ovarian; 53.3% with OVCAR-4 ovarian; 104% in the test with SK-OV-3 ovarian; 70% in the test with IGROV1 ovarian; 85% in the test on OVCAR-3 ovarian. Also, the growth with HS 578T breast is 84.5%; in the test with NCI/ADR-RES ovarian, 103%.
Regarding `Clc1ccc2c(NCCCn3cnc4c(N5CCCC5)nc(Cl)nc43)ccnc2c1`, the growth is 89.6% in the test on SK-MEL-2 melanoma; 96.4% with EKVX NSCLC; 94.3% in the test with SN12C renal; 77.4% in the test on UO-31 renal; 102% with TK-10 renal; 91.8% in the test with ACHN renal. The growth was 90.8% in the test with CAKI-1 renal; 94.4% in the test on A498 renal; 104% with CCRF-CEM leukemia; 92.3% in the test with MOLT-4 leukemia; 84.2% in the test on SR leukemia; 115% with RPMI-8226 leukemia. The growth in the test with OVCAR-8 ovarian was 103%; in the test on OVCAR-5 ovarian it was 101%; with OVCAR-4 ovarian it was 100%; in the test with SK-OV-3 ovarian, 88.2%; with IGROV1 ovarian, 89%; in the test with OVCAR-3 ovarian, 101%. Moreover, the growth with HS 578T breast is 104%; with NCI/ADR-RES ovarian, 93.3%.
Regarding `O=C(OCC(O)C(=O)NC12CC3CC(CC(C3)C1)C2)c1cccc(Br)c1` (stereo not given), the growth in the test with SK-MEL-2 melanoma was 103%; in the test on EKVX NSCLC, 96.4%; with SN12C renal, 102%; with UO-31 renal, 84.9%; with TK-10 renal, 109%; in the test on ACHN renal, 101%. Further, the growth in the test on CAKI-1 renal is 96.2%; with A498 renal it was 94.4%; in the test with CCRF-CEM leukemia, 81.9%; in the test on MOLT-4 leukemia it was 87%; with SR leukemia it was 84.9%; in the test on RPMI-8226 leukemia, 94.6%. For the same compound, the growth was 95.9% in the test on OVCAR-8 ovarian; 101% with OVCAR-5 ovarian; 98.2% with OVCAR-4 ovarian; 102% with SK-OV-3 ovarian; 103% with IGROV1 ovarian; 109% in the test with OVCAR-3 ovarian. The figures for the growth in the test on HS 578T breast and with NCI/ADR-RES ovarian were 95.7% and 101%, respectively.
For the compound `O=C(Nc1ccc2[nH]ncc2c1)c1csc(Nc2ccccc2)n1`, the growth is 29.6% in the test on SK-MEL-2 melanoma; 45.8% in the test with EKVX NSCLC; 41.1% with SN12C renal; 45.5% in the test on UO-31 renal; 48.1% with TK-10 renal; 56.5% with ACHN renal. Further, the growth was 36.5% in the test with CAKI-1 renal; 22.2% with A498 renal; 19.4% in the test with CCRF-CEM leukemia; 43.9% with MOLT-4 leukemia; 22.8% in the test with SR leukemia; 7.99% (active) in the test with RPMI-8226 leukemia. Further, the growth is 35.9% in the test with OVCAR-8 ovarian; 64.5% in the test with OVCAR-5 ovarian; 61.6% in the test on OVCAR-4 ovarian; 50.7% in the test with SK-OV-3 ovarian; 54.9% in the test on IGROV1 ovarian; 13.1% in the test with OVCAR-3 ovarian. For the same compound, the growth with HS 578T breast is 38.3%; in the test on NCI/ADR-RES ovarian it was 16.5%.

(Values after PubChem BioAssay (NCI).)
